Screening results from PubChem.
ELG1 repair inh: ELG1-dependent DNA repair inhibition; HEK293T ELG1-luciferase reporter, luminescence, 16 h; DNA damage induced by 5-fluorouridine; Potency, µM (highest dose often 46.1 µM), without a hit: at the highest dose activity change, negative = inhibition, actives largely listed as inhibitors; 330,000 compounds, 2.3% hits; also: potency is read from the fitted curve at half-maximal effect; nearly all actives have a fitted effect of over 55% in size
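DMSO vehicle served as the neutral condition. Each well held 2,000 cells given 5-fluorouridine plus compound; after 16 hr at 37 °C/5% CO2, ONE-Glo was added and luciferase measured 30 min later.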
IL1B secr inh: blocks inflammasome-driven IL-1 beta release; THP-1 LPS/ATP IL-1B secretion, AlphaLISA, 16 h; active compounds read low; activity change, % at 57.5 µM; 360,000 compounds, 4.7% hits; AID 743279; in the data active = activity change below about -50%; inconclusive = mostly about -30% to -49%
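THP-1 cells pretreated 1 hr with compounds (up to 57.5 uM final), then stimulated with LPS (250 ng/mL final) plus ATP (1.25 mM final); secreted IL-1B measured by AlphaLISA after 16 hr, decreased signal indicating inhibition.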
HT1080 IDH1KD tx: toxicity to HT-1080 IDH1 knockdown cells (counter line). 360,000 compounds, 2% hits. HT-1080 IDH1 knockdown viability, ATP luminescence, 48 h. Potency, µM (titrated, usually from 46.1 µM), inactives show at the top dose activity, negative = toxicity, most hits filed as cytotoxic;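 also: potency is read from the fitted curve at half-maximal effect; 0% = DMSO wells and -100% = cell-free medium wells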
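IDH1KD HT-1080 cells, 750/well, RPMI + 5% FBS; compound pinned after 2 h settling; 48 h, 37 °C; CellTiter-Glo luminescence; % activity normalised to DMSO and no-cell wells; curves fitted, classed by r2 and efficacy.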
TDP1 cell CPT: DT40-hTDP1 cell growth loss with CPT; chicken DT40 Tdp1-/-;hTDP1 cells + 20 nM CPT, ATP luminescence, 48 h; Potency, µM (doses to about 46.2 µM), for the others: top-dose activity change, negative = growth inhibition, hits mostly inhibitors; 420,000 compounds, 12% hits; also: potency is read from the fitted curve at half-maximal effect; nearly all actives have a fitted effect of over 55% in size
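Cell growth measured by CellTiter-Glo luminescence after a minimum 48 h, 37 C compound exposure with 20 nM CPT in Tdp1-knockout DT40 cells stably expressing hTDP1, seeded 400/well; qHTS titration format.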
TDP1 cell noCPT: qHTS for Inhibitors of human tyrosyl-DNA phosphodiesterase 1 (TDP1): qHTS in cells in absence of CPT; DT40 Tdp1-/- hTDP1 cells, no CPT, ATP luminescence, 48 h; Potency, µM (series often up to 46.2 µM), inactives show top-dose activity change, negative = growth inhibition, hits mostly inhibitors; 420,000 compounds, 15% hits; also: potency is read from the fitted curve at half-maximal effect; nearly all actives have a fitted effect of over 55% in size
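Luminescent ATP content (CellTiter-Glo) served as the growth readout. Knockout chicken DT40 cells expressing human TDP1 were exposed to compounds without camptothecin for a minimum 48 hr at 37 °C.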
HT1080NT lethal: kills 2HG-producing HT-1080-NT fibrosarcoma cells | HT-1080-NT fibrosarcoma viability, CellTiter-Glo ATP luminescence, 48 h | Potency, µM (titrated, usually from 46.1 µM), for the others: top-dose activity, negative = less viability, actives largely listed as cytotoxic | 360,000 compounds, 1.6% hits;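 also: NT is the 2HG producing partner of a matched IDH1 knockdown line; potency is read from the fitted curve at half-maximal effect; 0% = DMSO-treated cells and -100% = media-only wells without cells; nearly all actives have a fitted effect of over 55% in size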
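A 48-hour cytotoxicity screen used HT-1080-NT cells plated 2 hours before compound delivery. ATP-based CellTiter-Glo luminescence measured viability, normalized to DMSO and no-cell controls.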
* marks the source's active call; other numbers are inactive results; ? = inconclusive; · = no result given; [ ] = remark or other dose. A selection: hits, their analogues and other compounds. The true share with any hit is near 19%. Unless noted, calls follow the shape of the dose curve; as a rule, active = well fitted curve in the direction sought with a large enough effect; inconclusive = small, poorly fitted or top-dose-only effect, or another doubt; inactive = no such curve, though single readings can be large; an effect the other way counts as inactive or inconclusive. Unless noted, % is scaled to controls: 0 for no effect and ±100 for the full control effect.

SMILES | ELG1 repair inh | IL1B secr inh | HT1080 IDH1KD tx | TDP1 cell CPT | TDP1 cell noCPT | HT1080NT lethal
Cc1c(Cl)cccc1NC(=O)N1CCOc2ccccc21 | · | · | · | -15% | ? | ·
O=C(CN(c1ccc(F)cc1)S(=O)(=O)c1ccccc1)NCCSC1CCCCC1 | ? | -59* | ? | ? | ? | ?
COc1cc2[nH]c3c(=O)n4c(nc3c2cc1OC)SCCC4 | ? | -61* | 7.3µM* | ? | ? | 7.3µM*
CC(=O)N1CCc2c(sc3nc(SCC(C)C)n(-c4ccc(C)c(Cl)c4)c(=O)c23)C1 | · | · | · | 23µM* | ? | ·
COc1cc(CC(=O)Nc2ccc3nc(C)sc3c2)cc(OC)c1OC | ? | 35 | 0% | -21% | ? | -18%
CNC(=O)C1CCCN(c2nnc(C)c3c(C)n(-c4ccccc4)nc23)C1 (stereo unspecified) | · | · | · | -6% | -16% | ·
Cc1ccc(-n2c(SCC(=O)O)nc3sc4c(c3c2=O)CCCC4)cc1 | 9% | 0 | -14% | 9% | 9% | -8%
Cn1cc(S(=O)(=O)N2CCOCC2)cc1C(=O)Nc1ccc(Cl)c(C(F)(F)F)c1 | · | · | · | ? | 23µM* | ·
COc1cc(Cl)ccc1OCc1cc(C(=O)N2CCN(C3CCCCC3)CC2)no1 | · | 4 | 1% | ? | 23µM* | -9%
CC1(C)CC(=O)C(C=NCCN2CCOCC2)=C(O)C1 | 6% | 1 | 0% | -24% | -26% | -6%
Cc1c(O)ccc2c(CN3CCN(Cc4ccccc4)CC3)cc(=O)oc12 | -9% | 17 | 4% | -29% | -20% | -7%
CCc1ccc(N2C(=O)CN(Cc3cccs3)C2=S)cc1 | ? | -1 | -28% | 0% | -1% | -4%
COc1ccc(S(=O)(=O)Oc2ccccc2C(N)=O)cc1 | ? | 11 | 4% | -10% | -18% | -2%
Fc1ccc(N2CCN(Cc3ccc4c(c3)CN(Cc3cccn3-c3cccnc3)CCO4)CC2)cc1 | · | · | · | ? | 21µM* | ·
C[C@H]1CN([C@@H](C)CO)S(=O)(=O)c2ccc(Br)cc2O[C@@H]1CN(C)S(=O)(=O)c1ccccc1F | · | -21 | 2% | -7% | 4% | -5%
O=C(COC(=O)c1cc(Cl)ccc1O)NNC(=O)c1ccccc1F | 9% | 15 | 20% | -9% | -20% | 6%
O=C(Nc1ccc(F)cc1)Nc1ccc2snnc2c1 | · | · | · | 3.7µM* | 6.5µM* | ·
O=C(Nc1oc2ccccc2c(=O)c1-c1ccccc1)c1ccco1 | · | 12 | 1% | -19% | -3% | 7%
O=C(Cn1c(=O)oc2ccccc21)N(Cc1ccccc1)C1CCS(=O)(=O)C1 (stereo unspecified) | 0% | -5 | 11% | 23µM* | ? | 5%
CCCCn1cnc2c(oc3nc4c(cc32)CCCC4)c1=O | ? | -60* | 1% | -19% | -30% | -4%
Cc1ccc(NC(=O)C2=C(c3ccccc3)S(=O)(=O)CCS2(=O)=O)cc1 | ? | -104* | 7.3µM* | 0.46µM* | 0.58µM* | 10µM*
Cc1cc(C)cc(OCC(=O)NNC(=O)c2ccccn2)c1 | ? | 103 | -27% | 9.2µM* | 6.5µM* | ?
O=c1c(-c2cc(F)cc(F)c2)nc2cnc(N3CCNCC3)nc2n1Cc1cccs1 | · | · | · | ? | 21µM* | ·
CC(C)C(=O)Nc1ccccc1C(=O)OCc1cc(=O)n2nc(C3CC3)sc2n1 | · | · | · | -16% | ? | ·
COc1ccc(NC(=O)Cc2ccc(Cl)cc2)cc1NC(=O)c1ccco1 | ? | -56* | -23% | -29% | ? | ?
SMILES | ELG1 repair inh | IL1B secr inh | HT1080 IDH1KD tx | TDP1 cell CPT | TDP1 cell noCPT | HT1080NT lethal
O=C(NC1CCCCC1)C(c1ccc(F)cc1)N(CCc1ccccc1)C(=O)CN1C(=O)c2ccccc2S1(=O)=O (stereo unspecified) | 6% | 67 | ? | 3.7µM* | 5.8µM* | ?
CCCN1CCc2c(sc(NC(=O)Cc3ccc(F)cc3)c2C(N)=O)C1 | -4% | ? | 8% | -2% | 11% | 22%
COc1cccc(CNC(=O)CSc2n[nH]c(-c3ccccc3Cl)n2)c1 | · | · | · | -25% | ? | ·
COc1cc(C(=O)OC2CC[C@]3(C)C4CCC5[C@]6(O)CC(O)[C@]7(O)C(CN8CC(C)CCC8[C@]7(C)O)[C@]6(O)C[C@@]53O[C@]24O)cc(OC)c1OC (stereo partly specified) | · | · | · | 0% | -2% | ·
COc1ccccc1C(CC(=O)Nc1ccc(Cl)cc1)c1ccc(OC(C)C)cc1 (stereo unspecified) | -15% | -6 | -17% | 16µM* | ? | -14%
Cc1cccc(/C=C\c2nc3ccccc3c(=O)[nH]2)c1 | ? | -4 | 5.8µM* | 21µM* | 18µM* | ?
Cc1ccc(NS(=O)(=O)c2ccc(NC(=O)c3ccc(Br)o3)cc2)c(C)c1 | ? | -25 | ? | ? | 26µM* | ?
Nc1ccc(C(=O)N2CCCC2)cc1CS(=O)(=O)c1ccc(Cl)cc1 | -2% | 16 | 5% | 2% | 0% | 18%
O=C1[C@H]2[C@H](C=CC[C@H]2C(=O)N2CCN(c3ccccc3)CC2)CCN1Cc1ccc(Cl)c(Cl)c1 | · | -51* | -5% | 16µM* | 18µM* | 0%
Cc1c(C(=O)NCc2cccnc2)oc2ccc(S(=O)(=O)N3CCCCCC3)cc12 | 18µM* | 20 | -12% | ? | ? | -17%
C(=Nc1cccnc1)c1ccc2ccccc2n1 | · | · | · | 0.89µM* | 1µM* | ·
CCc1ccc(OCC(O)CN2CCC(CN3C(=O)c4cccc5cccc(c45)C3=O)CC2)cc1 (stereo unspecified) | ? | -10 | 8% | 15µM* | 21µM* | -1%
O=C(NCC(c1ccco1)N1CCc2ccccc2C1)c1cccc(Br)c1 (stereo unspecified) | -5% | -11 | 3% | -3% | ? | 0%
